# Assay results reported in PubChem BioAssay (EPA / NIEHS).
# Results filed as inconclusive are left out. The source made the active and inactive calls. Rule for the calls, unless noted: active = hit-call score of the fitted dose curve at least 0.9, where 1 is the maximum; inconclusive = response in the unintended direction; inactive = score below 0.9.
# Legend:
# [1] = target: Cellular tumor antigen p53 (Homo sapiens) (UniProt P04637); test: TOX21_p53_BLA_p5_ratio: Tox21 HCT-116 p53 Agonism Beta-lactamase Assay, Ratio, Phase 5 (AID 2283599)
# Sequence of Cellular tumor antigen p53 (Homo sapiens) (P04637 whole entry, looked up): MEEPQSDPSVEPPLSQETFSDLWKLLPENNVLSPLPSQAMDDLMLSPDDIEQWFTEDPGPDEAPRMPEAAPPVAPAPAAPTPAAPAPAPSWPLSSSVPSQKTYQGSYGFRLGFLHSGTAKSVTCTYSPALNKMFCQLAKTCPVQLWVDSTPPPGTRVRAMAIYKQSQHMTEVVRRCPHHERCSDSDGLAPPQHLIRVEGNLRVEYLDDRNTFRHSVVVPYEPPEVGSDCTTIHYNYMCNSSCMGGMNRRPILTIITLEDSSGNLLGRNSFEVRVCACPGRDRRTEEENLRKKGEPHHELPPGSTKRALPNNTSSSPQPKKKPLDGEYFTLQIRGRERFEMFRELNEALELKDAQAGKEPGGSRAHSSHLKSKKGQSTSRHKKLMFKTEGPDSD
# In short: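 HCT-116 p53-bla cells (4000/well) plated 5 h, dosed with compound (217-fold DMSO dilution) for 16 h at 37 C; CCF4-AM substrate 2 h at room temperature. Activity is the 460/530 nm emission ratio (405 nm excitation), fitted in gain-of-signal direction versus DMSO.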
# [2] = TOX21_p53_BLA_p5_viability: Viability Assessment in the Tox21 HCT-116 p53 Agonism Beta-lactamase Assay, Phase 5 (AID 2283600)
# In short: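 ATP luminescence (CellTiter-Glo, 30 min, RT) served as the viability read-out, with loss of signal indicating cytotoxicity. Compounds in DMSO were pinned at a 217-fold dilution onto 4000 cells/well and incubated 16 h, 37C.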
# [3] = Tanguay_ZF_120hpf_MORT_legacy: (Legacy) Oregon State University Tanguay Lab 120 Hour Post-fertilization zebrafish Assay for Mortality (AID 2283633)
# In short: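 Brightfield scoring of embryo death (binary) at 24 and 120 hpf; static exposure 6–120 hpf, 28C, sealed and foil-covered. Pronase-dechorionated 5D wild-type larvae, single embryo per well. DMSO 0.64% v/v; trimethyltin chloride 5uM positive control.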
# [4] = Tanguay_ZF_120hpf_AXIS_legacy: (Legacy) Oregon State University Tanguay Lab 120 Hour Post-fertilization zebrafish Assay for Body Axis Malformation (AID 2283635)
# In short: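 Embryos: 5D wild-type, pronase-dechorionated 4 hpf; static exposure 6–120 hpf, 28C, sealed, dark, 1 embryo/well, 0.64% DMSO. 120 hpf axis malformation scored present/absent; dead embryos excluded. Analysed as gain of signal vs DMSO.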
# [5] = Tanguay_ZF_120hpf_EYE_legacy: (Legacy) Oregon State University Tanguay Lab 120 Hour Post-fertilization zebrafish Assay for Eye Malformation (AID 2283636);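 note: binary presence or absence of eye malformation scored by brightfield in 120 hpf larvae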
# In short: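 5D wild-type embryos, pronase-dechorionated at 4 hpf; static exposure 6–120 hpf, 28C, dark; DMSO 0.64% final; 5uM trimethyltin chloride positive control. Binary eye-defect scoring at 120 hpf; dead embryos not scored.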
# [6] = Tanguay_ZF_120hpf_SNOU_legacy: (Legacy) Oregon State University Tanguay Lab 120 Hour Post-fertilization zebrafish Assay for Snout Malformation (AID 2283637)
# In short: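 Binary brightfield scoring of snout malformation at 120 hpf. Dechorionated 5D wild-type embryos, one per well, static exposure from 6 hpf at 28C, sealed and dark; final DMSO 0.64% (vol/vol), DMSO as baseline; 5uM trimethyltin chloride positive control.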
# [7] = Tanguay_ZF_120hpf_PE_legacy: (Legacy) Oregon State University Tanguay Lab 120 Hour Post-fertilization zebrafish Assay for Pericardial Edema (AID 2283640)
# In short: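 Static waterborne exposure, 5D wild-type embryos, 28C, to 120 hpf; final DMSO 0.64% (vol/vol). Binary PE call at 120 hpf by brightfield; fitted upward vs DMSO baseline. 5uM trimethyltin chloride as positive control.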
# [8] = Tanguay_ZF_120hpf_BRAI_legacy: (Legacy) Oregon State University Tanguay Lab 120 Hour Post-fertilization zebrafish Assay for Brain Malformation (AID 2283641)
# In short: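 Read-out: binary brain morphology call at 120 hpf (brightfield), fitted in gain-of-signal direction vs DMSO. Wild-type Tropical 5D embryos, static exposure, 28C, 0.64% DMSO final; 5uM trimethyltin chloride as positive control.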
# [9] = Tanguay_ZF_120hpf_SOMI_legacy: (Legacy) Oregon State University Tanguay Lab 120 Hour Post-fertilization zebrafish Assay for Somite Malformation (AID 2283647)
# In short: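 Binary brightfield scoring of somite defects at 120 hpf in 5D wild-type larvae; one dechorionated embryo per well, static exposure from 6 hpf, 28C, sealed and dark. Final DMSO 0.64%; trimethyltin chloride 5uM positive control.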
# [10] = Tanguay_ZF_120hpf_PFIN_legacy: (Legacy) Oregon State University Tanguay Lab 120 Hour Post-fertilization zebrafish Assay for Pectoral Fin Malformation (AID 2283648);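 note: each larva judged yes or no for fin defect by brightfield with dead larvae skipped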
# In short: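 Binary pectoral fin malformation call at 120 hpf by brightfield microscopy; 5D wild-type zebrafish, chorion removed at 4 hpf, one embryo per well from 6 hpf, static exposure at 28C; DMSO (0.64% final) as baseline.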
# [11] = Tanguay_ZF_120hpf_CFIN_legacy: (Legacy) Oregon State University Tanguay Lab 120 Hour Post-fertilization zebrafish Assay for Caudal Fin Malformation (AID 2283649)
# In short: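 Dechorionated 5D wild-type zebrafish, static exposure 6–120 hpf, 28C, sealed and dark, 0.64% v/v DMSO final. Binary fin-malformation call at 120 hpf, brightfield; gain of signal vs DMSO baseline.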
# [12] = Tanguay_ZF_120hpf_PIG_legacy: (Legacy) Oregon State University Tanguay Lab 120 Hour Post-fertilization zebrafish Assay for Pigmentation Malformation (AID 2283650);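 note: dechorionated Tropical 5D zebrafish embryos exposed singly from 6 to 120 hpf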
# In short: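 Brightfield scoring of pigmentation malformation at 120 hpf, recorded as binary present/absent per larva. Exposure: dechorionated 5D wild-type embryos, one per well, static from 6 hpf at 28C, final DMSO 0.64% (vol/vol). Dead embryos not scored.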
# [13] = Tanguay_ZF_120hpf_SWIM_legacy: (Legacy) Oregon State University Tanguay Lab 120 Hour Post-fertilization zebrafish Assay for Swim Bladder Malformation (AID 2283654);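 note: swim bladder malformation in each larva scored yes or no under brightfield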
# In short: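 Tropical 5D embryos dechorionated at 4 hpf; 1 embryo/well from 6 hpf; static, sealed, dark exposure at 28C until 120 hpf; final DMSO 0.64%; 5uM trimethyltin chloride positive control; swim bladder defect recorded yes/no; dead embryos not scored.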
# [14] = Tanguay_ZF_120hpf_OTIC_legacy: (Legacy) Oregon State University Tanguay Lab 120 Hour Post-fertilization zebrafish Assay for Otic Vesicle Malformation (AID 2283639)
# In short: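 Binary scoring of otic vesicle defects at 120 hpf in zebrafish (Tropical 5D) held under static exposure at 28C, sealed and shaded, with final DMSO 0.64%. Embryos dying by 24 or 120 hpf excluded; fitted positively against DMSO.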
# [15] = Tanguay_ZF_120hpf_CIRC_legacy: (Legacy) Oregon State University Tanguay Lab 120 Hour Post-fertilization zebrafish Assay for Circulatory Malformation (AID 2283651)
# In short: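 Binary circulatory malformation call at 120 hpf by brightfield imaging of zebrafish larvae; chorion removed at 4 hpf, static exposure from 6 hpf in sealed dark plates at 28C, final DMSO 0.64%; non-mortality endpoints skipped if embryo died.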
# [16] = target: Cellular tumor antigen p53 (Homo sapiens) (UniProt P04637); test: TOX21_p53_BLA_p4_ratio: Tox21 HCT-116 p53 Agonism Beta-lactamase Assay, Ratio, Phase 4 (AID 2283601)
# In short: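 HCT-116 p53 beta-lactamase reporter cells (4000/well) preincubated 5 h, then compound (217-fold dilution of DMSO stock) for 16 h at 37C. CCF4-AM substrate added 2 h at room temperature; 460/530 nm emission ratio fitted upward versus DMSO.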
# [17] = Tanguay_ZF_120hpf_YSE_legacy: (Legacy) Oregon State University Tanguay Lab 120 Hour Post-fertilization zebrafish Assay for Yolk Sac Edema (AID 2283634)
# In short: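 Binary brightfield scoring of yolk sac edema at 120 hpf; DMSO baseline, gain-of-signal fitting. Dechorionated 5D larvae, one per well, static exposure 6–120 hpf, 28C, 0.64% DMSO. Dead embryos not scored.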
# [18] = read-out: solute carrier (SLC22A6), SLC22A6 (gene 9356); test: LTEA_HepaRG_SLC22A6: Life Technologies and Expression Analysis (LTEA) Assay for solute carrier (SLC22A6) using HepaRG (AID 2283653; active = hit-call score of the fitted dose curve at least 0.9, where 1 is the maximum; inactive = score below 0.9); conditions: mRNA level, 48 h; actives raise or lower the signal
# In short: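 HepaRG, human liver line; 48 h chemical exposure; 8-pt half-log series from 100 uM in 0.5% DMSO, duplicate wells. Readout: TaqMan qRT-PCR of SLC22A6 mRNA, housekeeping-normalised; bidirectional curve fit vs DMSO baseline.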
# [19] = Tanguay_ZF_120hpf_JAW_legacy: (Legacy) Oregon State University Tanguay Lab 120 Hour Post-fertilization zebrafish Assay for Jaw Malformation (AID 2283638)
# In short: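 Binary jaw-malformation calls at 120 hpf by brightfield imaging; DMSO (0.64% v/v) = baseline. Embryos: 5D wild-type, pronase-dechorionated, one per well from 6 hpf, static exposure, 28C, sealed, dark.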
# [20] = read-out: kallikrein-3 (KLK3), KLK3 (gene 354); test: LTEA_HepaRG_KLK3: Life Technologies and Expression Analysis (LTEA) Assay for kallikrein-3 (KLK3) using HepaRG (AID 2283652; active = hit-call score of the fitted dose curve at least 0.9, where 1 is the maximum; inactive = score below 0.9); conditions: mRNA level, 48 h; actives raise or lower the signal
# In short: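 KLK3 transcript levels were measured by TaqMan qRT-PCR with normalisation to three housekeeping genes. HepaRG cultures received chemicals for 48 h at up to 100 uM (half-log, 8 points, 0.5% DMSO vehicle), fitted in both directions against DMSO.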
smiles,measurement,setting,value
CCCCOCCO,outcome,[1],inactive
same,outcome,[2],inactive
same,outcome,[3],inactive
same,outcome,[4],inactive
same,outcome,[5],inactive
same,outcome,[6],inactive
same,outcome,[7],inactive
same,outcome,[8],inactive
same,outcome,[9],inactive
same,outcome,[10],inactive
same,outcome,[11],inactive
same,outcome,[12],inactive
same,outcome,[13],inactive
COCC(C)OCC(C)O (centres undefined),outcome,[3],inactive
same,outcome,[5],inactive
same,outcome,[6],inactive
same,outcome,[14],inactive
same,outcome,[7],inactive
same,outcome,[8],inactive
same,outcome,[9],inactive
same,outcome,[10],inactive
same,outcome,[15],inactive
same,outcome,[13],inactive
COC(=O)CCCCC(=O)OC,outcome,[1],inactive
same,outcome,[2],inactive
same,outcome,[16],inactive
same,outcome,[3],inactive
same,outcome,[5],inactive
same,outcome,[6],inactive
same,outcome,[14],inactive
same,outcome,[7],inactive
same,outcome,[8],inactive
same,outcome,[9],inactive
same,outcome,[10],inactive
same,outcome,[11],inactive
same,outcome,[12],inactive
same,outcome,[15],inactive
same,outcome,[13],inactive
C#C[C@]1(O)CC[C@H]2[C@@H]3CCC4=CC(=O)CC[C@@H]4[C@H]3CC[C@@]21C,outcome,[3],inactive
same,outcome,[17],inactive
same,outcome,[5],inactive
same,outcome,[6],inactive
same,outcome,[14],inactive
same,outcome,[7],inactive
same,outcome,[10],inactive
same,outcome,[11],inactive
same,outcome,[12],inactive
same,outcome,[18],inactive
same,outcome,[13],inactive
NC(=O)N(O)[C@@H]1C=C[C@H](Oc2cccc(Oc3ccc(F)cc3)c2)C1,outcome,[1],inactive
same,AC50,[16],74.5 µM (active)
same,outcome,[3],inactive
same,outcome,[17],inactive
same,outcome,[5],inactive
same,outcome,[6],inactive
same,outcome,[7],inactive
same,outcome,[8],inactive
same,outcome,[9],inactive
same,outcome,[10],inactive
same,outcome,[11],inactive
same,outcome,[12],inactive
same,outcome,[13],inactive
OCCC(F)(F)C(F)(F)C(F)(F)C(F)(F)C(F)(F)C(F)(F)C(F)(F)C(F)(F)F,outcome,[1],inactive
same,outcome,[2],inactive
same,outcome,[16],inactive
same,outcome,[3],inactive
same,outcome,[6],inactive
same,outcome,[8],inactive
same,outcome,[9],inactive
same,outcome,[10],inactive
same,outcome,[11],inactive
same,outcome,[12],inactive
same,outcome,[13],inactive
CCCCCCCCOC(=O)CCCCCCCCC(=O)OCCCCCCCC,outcome,[1],inactive
same,outcome,[3],inactive
same,outcome,[17],inactive
same,outcome,[5],inactive
same,outcome,[6],inactive
same,outcome,[19],inactive
same,outcome,[14],inactive
same,outcome,[7],inactive
same,outcome,[8],inactive
same,outcome,[9],inactive
same,outcome,[10],inactive
same,outcome,[11],inactive
same,outcome,[12],inactive
same,outcome,[13],inactive
O=C1OC2(c3ccccc31)c1cc(Br)c(O)c(Br)c1Oc1c2cc(Br)c(O)c1Br,outcome,[2],inactive
CC(C)CCCCCCOC(=O)CCCCC(=O)OCCCCCCC(C)C,outcome,[16],inactive
same,outcome,[3],inactive
same,outcome,[17],inactive
same,outcome,[5],inactive
same,outcome,[6],inactive
same,outcome,[14],inactive
same,outcome,[7],inactive
same,outcome,[8],inactive
same,outcome,[9],inactive
same,outcome,[11],inactive
same,outcome,[12],inactive
same,outcome,[13],inactive
C=C(C)C(=O)OCCC(F)(F)C(F)(F)C(F)(F)C(F)(F)C(F)(F)C(F)(F)F,outcome,[1],inactive
same,outcome,[16],inactive
same,outcome,[3],inactive
same,outcome,[17],inactive
same,outcome,[5],inactive
same,outcome,[6],inactive
same,outcome,[14],inactive
same,outcome,[7],inactive
same,outcome,[10],inactive
same,outcome,[11],inactive
same,outcome,[12],inactive
same,outcome,[20],inactive
same,outcome,[18],inactive
same,outcome,[13],inactive
